The results in this text go back to PubChem BioAssay AID449762 (Southern Research Specialized Biocontainment Screening …, 2010).

Structures are written as SMILES. “And” between values parts separate entries of the source, which are not always exact repeats. Identical values can stand only once. Hit rate of the full screen: of about 330,000 compounds, about 1,900 (0.58%) were called active. Roughly 4% stayed inconclusive and do not appear here. Cut-off read from the data, not from the text of the source: inconclusive = inhibition above about 70% without an active follow-up result; inactive = below that. These entries were drawn from the full list. Results with a measured potency or affinity are listed apart.

The nature of this assay: M. tuberculosis growth inhibition, HTS (AID 449762).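 Note: bacterial growth assessed after seven days of incubation.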 The settings on record: M. tuberculosis H37Rv growth inhibition, 7H9 media; at 25 µM; stronger effect = higher value.
As usually defined, the inhibition is the drop in the measured response relative to a control, in per cent. On to `O=C(N/N=C/c1sc(=O)[nH]c1-[n+]1ccccc1)c1ccccc1[O-]`, for which the inhibition is -8.63% (inactive).
Take `CCOc1ccc(N2C(=O)CNC2=S)cc1`: the inhibition was 0.76% (inactive).
The result for `CCOc1ccc(N2CC(=O)N(c3ccc(OCC)cc3)CC2=O)cc1` reads -4.6% (inactive); that for `O=C(COc1ccc(Br)cc1)c1ccc2c(c1)CCCC2`, 2.77% (inactive); that for `COc1cc(CN2CCC(n3nccc3NC(=O)c3ccccc3OC)CC2)ccc1F`, 7.24% (inactive).
For `COc1cc(NC(=O)CN2CCN(c3ccccc3O)CC2)c(C)cc1[N+](=O)[O-]`, the inhibition was -10.9% (inactive).
On to `Cc1ccc(COc2ccsc2-c2n[nH]c(=S)n2C)cc1`, for which the inhibition was -10.5% (inactive).
For the compound `CN(C)C(=O)CSc1nc2ccc(C(=O)c3ccccc3)cc2[nH]1`, the inhibition was 1.68% (inactive).
For `O=C(c1cccc(Cl)c1)N1CCN(c2ccc(N3CCOCC3)nn2)CC1` the value was 0.55% (inactive).
For `O=C(c1cccc([N+](=O)[O-])c1)N1CCOCC1` the value was 5.5% (inactive); for `COc1ccc(N2CCN(C(=O)C3CC(=O)N(c4ccc(C)cc4)C3)CC2)cc1` (centres undefined), 5.21% (inactive); for `COc1cccc(CC2(CO)CCCN(Cc3ccccc3-c3ccco3)C2)c1` (centres undefined), 5.57% (inactive).
The result for `COc1cccc(C(=O)Nc2cccc(NC(=O)c3cccs3)c2)c1` reads 0.1% (inactive); that for `S=c1[nH]nc(-c2ccncc2)n1/N=C/c1cn(-c2ccccc2)nc1-c1ccccc1`, 1.85% (inactive); that for `O=C(CC1C(=O)NCCN1Cc1ccoc1)NCCc1ccc(Cl)cc1` (centres undefined), -3.28% (inactive).
With `COC(=O)C1CSC(c2ccc(Cl)cc2)N1C(=O)c1ccccc1` (centres undefined), the inhibition is 3.7% (inactive).
Take `Cc1ccnc(N2CCC(C(=O)Nc3ccc4c(c3)OCO4)CC2)n1`: the inhibition was -6.75% (inactive).
For the compound `CCCn1nnnc1NC(=O)c1cc(Br)ccc1OC`, the inhibition was 14.5% (inactive).
Regarding `CCCn1nnnc1NC(=O)COc1ccc(Cl)c(C)c1`, the inhibition was 0.41% (inactive).
Regarding `O=C(COC(=O)COc1ccccc1)Nc1cccc([N+](=O)[O-])c1`, the inhibition is -0.12% (inactive).
For the compound `CC(CCc1ccc(O)cc1)NCCC(c1ccccc1)c1ccccc1` (centres undefined), the inhibition is 64.6% (inactive).
On to `COc1cc(OC)c(OC)cc1CCC(C)NC(=O)Cc1ccccc1` (centres undefined), for which the inhibition is 2.6% (inactive).
`CCOc1ccc(NC(=O)NNC(=O)C2CCC(C(C)(C)C)CC2)cc1` (centres undefined): the inhibition is -6.75% (inactive).
Regarding `O=C(O)CCC(=O)Nc1ccccc1Oc1ccccc1`, the inhibition is -2.18% (inactive).
The result for `Cc1cc(C)cc(NC(=O)c2cccc(C(=O)Nc3cc(C)cc(C)c3)n2)c1` reads 5.97% (inactive).
On to `CN1C2CCC1/C(=C\c1ccccc1F)C(=O)/C2=C/c1ccccc1F`, for which the inhibition is 5.25% (inactive).
Take `CN1C2CCC1/C(=C/c1cccn1C)C(=O)/C2=C\c1cccn1C`: the inhibition was 10.6% (inactive).
For `C=CCOc1ccc(CNCC2CCCO2)cc1` (centres undefined) the value was -1.36% (inactive).
In the case of `Cc1noc(C)c1CSCC(=O)N(CC(C)C)c1c(N)n(Cc2ccccc2)c(=O)[nH]c1=O`, the inhibition is -5.68% (inactive).
Turning to `CC(=O)Nc1ccc(N2C(=O)c3ccc(S(=O)(=O)c4ccc(C(=O)O)cc4)cc3C2=O)cc1`, the inhibition was -2.44% (inactive).
Regarding `COc1ccc(C(=O)ON=C2C=C(C)C(=O)C(C)=C2)cc1`, the inhibition is 63.5% (inactive).
For the compound `COc1ccc(S(=O)(=O)N=C2C=C(C)C(=O)C(C)=C2)cc1`, the inhibition is -12.4% (inactive).
Take `Cc1cc(C)n(C(=O)c2ccc(S(=O)(=O)N3CCOCC3)cc2)n1`: the inhibition was -3.21% (inactive).
On to `COc1ccccc1NC(=O)COC(=O)/C=C/c1ccc(OC)c(OC)c1`, for which the inhibition was 24.8% (inactive).
Turning to `COc1ccccc1OCCNC(=O)/C=C/c1ccc([N+](=O)[O-])cc1`, the inhibition is 2% (inactive).
For `Cn1c(=O)[nH]c(=O)c2c1nc(NCCCO)n2CCOc1ccccc1`, the inhibition is -8.75% (inactive).
As for `O=C(C1=COCCO1)N(Cc1nnc(-c2ccccc2Cl)o1)C1CC1`, the inhibition is 1.25% (inactive).
The result for `O=C(c1cc2ccccc2o1)N(Cc1nnc(-c2ccccc2Cl)o1)C1CC1` reads -0.85% (inactive).
Consider `CCOC(=O)N1CCN(C(=O)c2cc3ccc(OC)cc3[nH]2)CC1`, for which the inhibition is -1.51% (inactive).
In the case of `COc1ccc(C(=S)N2CCC(C(N)=O)CC2)cc1Br`, the inhibition was -5.29% (inactive).
For `CC1CCCC(C)N1CC(O)COc1ccc(Cl)cc1` (centres undefined) the value was -8.81% (inactive).
With `COc1cc(OC)c(C(=O)/C=C/c2ccc(OCc3ccccc3)c(OC)c2)c(OC)c1`, the inhibition was 55.4% (inactive).
For `CCOc1ccc(N=c2cc(-c3ccc(OC)cc3)oc3ccccc23)cc1` the value was 2.75% (inactive); for `COc1ccc(-c2cc(=Nc3ccc(C)cc3)c3ccccc3o2)cc1`, 18.3% (inactive).
With `Nc1ccc(C(=O)OCCCc2nc3ccccc3[nH]2)cc1`, the inhibition is 2.21% (inactive).
In the case of `Nc1ccc(C(=O)OCc2nc3cc4ccccc4cc3[nH]2)cc1`, the inhibition is 3.37% (inactive).
As for `C/C=C(\C)CN1CCCC(CO)(Cc2ccccc2)C1` (centres undefined), the inhibition was 12.6% (inactive).
With `Cc1nc(SCC(=O)N2CCNC2=O)c2ccccc2n1`, the inhibition was 0.14% (inactive).
Turning to `CCCCCCNC(=O)C(C#N)c1nc2ccccc2nc1N1CCOCC1` (centres undefined), the inhibition is 1% (inactive).
With `N#CC(C(=O)NCCc1ccccc1)c1nc2ccccc2nc1N1CCOCC1` (centres undefined), the inhibition was 4.18% (inactive).
Regarding `CCCc1cc(=O)[nH]c(SCC(=O)c2cc(C)n(C)c2C)n1`, the inhibition is 2.23% (inactive).
Consider `Cc1sc2c(c1C)CN(C(C)(C)C)CN2C(=O)c1ccccc1`, for which the inhibition was -8.66% (inactive).
For `COc1ccc(N2CCN(c3nc(NCCc4ccc(OC)c(OC)c4)nc(OC)n3)CC2)cc1` the value was -2.33% (inactive).
As for `COc1ccc(CCNc2nc(N3CCOCC3)nc(N3CCOCC3)n2)cc1OC`, the inhibition was -5.04% (inactive).
For `Cc1ccc(CNC(=O)CN(C)S(=O)(=O)c2cnc[nH]2)cc1` the value was -4.45% (inactive).
In the case of `Cc1cccc(C)c1NC(=O)COc1ccccc1C(=O)Nc1ccc(Br)cn1`, the inhibition was 3.17% (inactive).
With `O=C(NC(=S)Nc1ccccc1Cl)C1CC1`, the inhibition was 11.2% (inactive).
On to `COc1cc(NC(=O)C2CCN(S(=O)(=O)c3cccc4nonc34)CC2)cc(OC)c1`, for which the inhibition was 2.95% (inactive).
For `CCOC(=O)C(CC)Sc1ncnc2c1nnn2-c1ccc(F)cc1` (centres undefined) the value was -6.34% (inactive).
The result for `CCOC(=O)CC(=O)CSc1ncnc2c1nnn2-c1ccc(F)cc1` reads -7.23% (inactive); that for `COC(=O)c1cc(NC(=O)C(C)c2ccc(CC(C)C)cc2)ccc1O` (centres undefined), 20.8% (inactive); that for `CC1CCCN(C(=O)COC(=O)c2cccc(NS(=O)(=O)c3ccccc3)c2)C1` (centres undefined), -11.8% (inactive).
In the case of `O=C(Cn1nnc(-c2ccccc2)n1)OCc1ccccc1`, the inhibition was -6.9% (inactive).
For the compound `O=C(O)c1cccc(-c2nnn(Cc3ccccc3)n2)c1`, the inhibition was -10.4% (inactive).
For `CCCCc1nnc(NC(=O)C(=O)OCC)s1` the value was -3.95% (inactive); for `Cc1ccsc1C(=O)Nc1cccc(-n2cnnn2)c1`, -0.76% (inactive).
As for `CCN(CC)S(=O)(=O)c1ccc(/C=C/C(=O)OCC(=O)N(C(C)C)C(C)C)cc1`, the inhibition was 3.48% (inactive).
As for `CCN(CC)S(=O)(=O)c1ccc(/C=C/C(=O)OCC(=O)N(C)C)cc1`, the inhibition was 4.6% (inactive).
As for `COc1ccc(NC(=S)N(CCCN2CCCC(C)C2)Cc2cccs2)cc1` (centres undefined), the inhibition is 6.16% (inactive).
As to `N#Cc1ccc(Cn2ccnc2C(=O)Nc2ccccc2)cc1`, the inhibition is 0.04% (inactive).
For `CCN(CC)CCN1C(=O)C(=O)/C(=C(/O)c2ccc(S(=O)(=O)N3CCOCC3)cc2)C1c1ccc(C(C)C)cc1` (centres undefined), the inhibition was 1.15% (inactive).
Turning to `CCNCc1nc2cc(OC)c(OC)cc2c(=O)[nH]1`, the inhibition was 2.16% (inactive).
`CCOC(=O)c1sc2nc(C)nc(SCC(=O)NC(C)CCc3ccccc3)c2c1C` (centres undefined): the inhibition is -5.1% (inactive).
Consider `CCOC(=O)c1sc2nc(C)nc(SC(C)C(=O)NC3CC3)c2c1C` (centres undefined), for which the inhibition is 44% (inactive).
For `O=C(c1ccc(F)cc1)C(CCCCCC(CN1CCOCC1)C(=O)c1ccc(F)cc1)CN1CCOCC1` (centres undefined) the value was 2% (inactive); for `COc1ncnc2c1oc1ccccc12`, 6.25% (inactive).
For the compound `c1cncc(-c2nc3c(ccc4ccccc43)[nH]2)c1`, the inhibition is -6.09% (inactive).
`Nc1ccc(-c2nc3c(ccc4ccccc43)[nH]2)cc1`: the inhibition was 6.07% (inactive).
Consider `O=C(Nc1ccc(S(=O)(=O)Nc2ccnn2-c2ccccc2)cc1)C(F)(F)F`, for which the inhibition is 56.7% (inactive).
`CC(=O)NC(CC(=O)Nc1nc(-c2ccc(N(C)S(C)(=O)=O)cc2)cs1)c1ccccc1` (centres undefined): the inhibition is -3.7% (inactive).
As for `CCCCCNc1nc(-c2ccccc2)nc(-n2ccnc2)n1`, the inhibition is -1.97% (inactive).
In the case of `CC(C)Nc1nc(-c2ccccc2)nc(-n2ccnc2)n1`, the inhibition is 12.9% (inactive).
Take `CCCOc1ccc(-c2nnn(CC(=O)c3ccc4c(c3)OCCO4)n2)cc1`: the inhibition was -6.75% (inactive).
On to `C=CCN1CC[C@]23c4c5ccc(O)c4OC2C(=O)CC[C@@]3(O)C1C5` (some centres undefined), for which the inhibition is -3.13% (inactive).
On to `C=CCN1CC[C@]23c4c5ccc(O)c4O[C@H]2C(=O)CC[C@@]3(O)[C@H]1C5`, for which the inhibition was 29.2% (inactive) and -16.4% (inactive).
Regarding `COc1ccc(C(=O)Nc2ccc(OCC(F)(F)C(F)F)c(C(F)(F)F)c2)cc1OC`, the inhibition was -1.87% (inactive).
The result for `O=C(Nc1ccc(OCC(F)(F)C(F)F)c(C(F)(F)F)c1)c1ccccc1` reads 3.85% (inactive); that for `COc1ccc(S(=O)(=O)N2CCOCC2)cc1NC(=O)CC1CCCC1`, -1.2% (inactive); that for `O=C(NCc1ccc(F)cc1)Nc1cccc(Cl)c1`, -4.36% (inactive).
As to `CC(C)C(=O)Nc1ccc2c(c1)C(=O)N(CCC(=O)O)C2=O`, the inhibition is 3.16% (inactive).
On to `O=C(NCc1ccc2c(c1)OCO2)C1CCCN1S(=O)(=O)c1ccc(Cl)cc1` (centres undefined), for which the inhibition is -0.02% (inactive).
As to `CC(=O)Nc1cccc(NC(=S)Nc2cccc(Cl)c2Cl)c1`, the inhibition is 0.32% (inactive).
As to `COc1cc(/C=C2\SC(c3ccc(C)cc3)=NC2=O)cc(OC)c1OC`, the inhibition was -5.86% (inactive).
The result for `COc1cc(/C=C2\N=C(C)OC2=O)cc(OC)c1OC` reads 6.29% (inactive).
